The list is not random: actives were taken first. Their share in the collection is about 4.8%.
D3 antag: blocks the human D3 dopamine receptor | P35462 | D3R cells, DiscoveRx beta-arrestin luminescence, antagonist mode; active compounds read low | max response, negative = inhibition, % | 360,000 compounds, 2.5% hits | AID 652054; in the data active means max response below about -50%; inconclusive means no clear call, values can overlap the other calls; further: on the % scale 0 is the no-effect control and ±100 the full control effect
Target sequence (P35462 whole entry, looked up): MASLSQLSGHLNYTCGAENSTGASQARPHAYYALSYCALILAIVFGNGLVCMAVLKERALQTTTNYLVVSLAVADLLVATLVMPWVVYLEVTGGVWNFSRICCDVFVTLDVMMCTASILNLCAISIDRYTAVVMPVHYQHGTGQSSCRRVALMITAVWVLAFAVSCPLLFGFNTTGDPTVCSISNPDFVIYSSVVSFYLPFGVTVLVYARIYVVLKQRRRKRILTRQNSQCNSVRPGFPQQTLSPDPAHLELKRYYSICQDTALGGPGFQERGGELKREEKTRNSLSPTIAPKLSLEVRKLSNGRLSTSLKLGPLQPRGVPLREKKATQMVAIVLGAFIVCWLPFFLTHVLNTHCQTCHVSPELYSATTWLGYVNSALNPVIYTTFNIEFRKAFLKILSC
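Cells expressing the human receptor were seeded at 1500 cells/well, incubated overnight at 37 degrees C in 5% CO2, then exposed to library compounds with dopamine controls for 90 minutes at 37 degrees C before luminescent detection.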
ATXN viability: viability counter-screen for ATXN expression inhibitors; 400,000 compounds, 0.49% hits; Potency, µM (highest dose often 56.7 µM), usual class: cytotoxic; S2 cells (HEK-293 line with an ATXN2-luciferase reporter) viability, CellTiter-Fluor protease fluorescence, 24 h; further: potency means the concentration at half of the fitted maximal effect; nearly all actives have a fitted effect of over 40% in size
ATXN2 expr inh: inhibitors of ATXN2 expression; 360,000 compounds, 0.72% hits; Potency, µM (series often up to 57 µM), inactives show top-dose activity change, negative = inhibition, hits mostly inhibitors; HEK-293 ATXN2-luciferase reporter, luminescence, 24 h; further: potency means the concentration at half of the fitted maximal effect; on the % scale 0 is the no-effect control and ±100 the full control effect; nearly all actives have a fitted effect of over 55% in size
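qHTS (up to 57 uM final) was run with 24 h compound exposure of reporter cells at 37 °C. Each well was multiplexed: SteadyGlo luminescence measured ATXN2-luciferase expression after a fluorogenic Gly-Phe-AFC viability readout (25 uM final).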
TGFb SMAD3 inh: blocks TGF-b signaling; HepG2 CAGA-GFP TGF-b/SMAD3 reporter, GFP fluorescence, 18 h; TGF-beta stimulated, 500 pg/mL final; Potency, µM (series often up to 46.1 µM), inactives show at the top dose activity, negative = inhibition, usual class: inhibitors; 410,000 compounds, 1.2% hits; further: potency means the concentration at half of the fitted maximal effect; on the % scale 0 is the no-effect control and ±100 the full control effect; nearly all actives have a fitted effect of over 65% in size
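First, reporter cells (HEPG2 CAGA-GFP) rested 2 h at 37 degrees C. Next, compounds were pinned in and TGF-beta added to 500 pg/mL final. After 18 h, GFP was imaged per cell and summed per well.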
D3 ag: activates the human D3 dopamine receptor. P35462. max activation, %. D3R DiscoveRx beta-arrestin cells, luminescence, 90 min. 410,000 compounds, 0.58% hits; in the data active means max activation above about 30%; further: 0% is about no effect
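Agonist mode: compounds and dopamine controls were applied to plated cells for 90 min at 37 degrees C after an overnight attachment at 1500 cells/well. Luminescent read-out followed 30 - 60 minutes at room temperature with DiscoveRx detection reagent.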
HepG2 tox: counter-screen for TGF-b inhibitors: cytotoxicity in HepG2 cells; 410,000 compounds, 0.76% hits; HepG2 CAGA-GFP viability, ATP luminescence, 18 h; Potency, µM (series often up to 46.1 µM), for inactives: top-dose activity change, negative = cytotoxicity, hits mostly cytotoxic; AID 588856; further: potency means the concentration at half of the fitted maximal effect
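CellTiter-Glo luminescence gave cytotoxicity after 18 hours at 37 degrees C. The cells were HepG2 CAGA-GFP in 1% FBS DMEM, stimulated with 500 pg/mL TGF-beta after compound addition. %Activity was normalised to no-cell wells (complete cell-killing) and DMSO (no toxicity), and curves were fitted and classified.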
The depositor's hits bear a star; i = inactive; u = inconclusive; x = not tested or not shown; ! = not confirmed by another sample. Unless noted, the call rests on the fitted dose curve; in most records, active means well fitted curve in the direction sought with a large enough effect; inconclusive means small, poorly fitted or top-dose-only effect, or another doubt; inactive means no such curve, though single readings can be large; an effect the other way counts as inactive or inconclusive.

SMILES	D3 antag	ATXN viability	ATXN2 expr inh	TGFb SMAD3 inh	D3 ag	HepG2 tox
Nc1ccc(/C=C/c2ccnc3ccccc23)c(N)c1	x	x	x	-27%	x	-58%
CCOc1ccc(OCc2cccc(C(=O)N3CCCCCC3)c2)cc1	8	i	x	-15%	2	-1%
Cc1cccc(NC(=O)c2ccc(N3CCCCC3)c([N+](=O)[O-])c2)n1	26	i	24%	-2%	7	-24%
CN1CCN(C(c2ccccc2)c2ccc(Cl)cc2)CC1 (configuration not stated)	-92*	u	u	19%	-91	-35%
CCN(CC)c1ccc2cc(C(C)=O)c(=O)oc2c1	1	i	14%	11%	-7	-14%
CN(CC(=O)Nc1ccc(Cl)c(Cl)c1)CC(=O)N1CCCCCC1	16	u	x	1%	1	-26%
Cc1ccc2ccc(C(Nc3cccc(C(F)(F)F)c3)c3cccnc3)c(O)c2n1 (configuration not stated)	-127*	i	x	-15%	-18	-1%
Cc1ccc(-c2nc3sc(CCNC(=O)c4ccco4)c(C)n3n2)cc1	x	u	-2%	u	40*	-26%
COc1cc2c(cc1OC)CN(C(=O)C(C)(C)C)CC2	14	i	7%	5%	-1	2%
COCCCNC(=O)CSc1c2c(nc3ccc(Cl)cc13)CCCC2	-25	i	x	13µM*!	-13	-14%
Oc1c(Cl)cc(Cl)cc1CNc1ccc(Br)cn1	-55*	i	19%	u	5	-58%
CCCCNS(=O)(=O)c1ccc2nc(-c3cccnc3)cc(C(=O)NCCC)c2c1	x	i	3%	5%	6	-4%
CN(CC(=O)O)c1ccc(C=O)cc1	x	x	x	1%	x	4%
CC(C)CC(=O)n1nc(-c2ccco2)nc1NCc1ccc(Cl)cc1	x	i	3%	7%	2	-17%
O=C(NCCN1CCC(n2c(=O)[nH]c3ccccc32)CC1)c1ccc(Cl)cc1	-51*	i	-34%	x	-15	x
COCCCNCCCCSc1ccc(Cl)cc1	u	x	-32%	8%	-37	-72%
CC1(C)CC(=O)C2=C(C1)Nc1cc(Cl)ccc1S2	14	u	-14%	-13%	31*	8%
O=C(Nc1ccc(F)cc1F)c1ccc2c(O)c(S(=O)(=O)c3ccc(Cl)cc3)c(=O)[nH]c2c1	x	i	-4%	26%	-9	7%
COc1ccc(-c2cc3nc(NCCCN(C)C)n(C)c(=O)c3s2)c(C)c1	-5	i	-24%	u	-7	3.5µM*
CCCCCCCCCCCCCCNCCO	x	i	4%	x	7	x
CN(C)c1cc2c3ccccc3ccc2c2ccccc12	x	x	x	-18%	x	-45%
COc1cc(NC(C)CCCN)c2ncccc2c1Oc1ccccc1 (configuration not stated)	-56*	i	-20%	-32%	7	-24%
CC1(C(=O)NC2CCN(Cc3ccccc3)CC2)CCN1Cc1ccc2ccccc2c1 (configuration not stated)	-97*	i	u	u	-11	-19%
Cc1cccc2c(=O)cc(CSc3ccccc3NC(=O)c3cccc(Cl)c3)[nH]c12	x	32µM*	-8%	-32%	-16	-28%
COc1ccc(-c2cc(C(=O)Oc3ccc(Br)cc3)c3ccccc3n2)cc1	x	i	2%	85%	4	68%
Cc1ccc(NC(=O)C[n+]2cc(-c3ccccc3)n3c2CCC3)cc1	-111*	i	x	9%	-17	2%
Cc1ccc(C)c(NC(=O)Cn2cc(C(=O)c3cccs3)c3ccccc32)c1	x	i	0%	u	-4	-18%

Compound activity (PubChem BioAssay)
